This excerpt belongs to a sample that is enriched for hits.
TDP1 cell CPT = growth inhibition of DT40 Tdp1-/-;hTDP1 cells with camptothecin (screen for TDP1 inhibitors); hit rate 12% among 420,000; chicken DT40 Tdp1-/-;hTDP1 cells + 20 nM CPT, ATP luminescence, 48 h; Potency, µM (highest dose often 46.2 µM), without a hit: top-dose activity change, negative = growth inhibition, most hits filed as inhibitors; note: potency is the fitted concentration of half-maximal effect; nearly all actives have a fitted effect of over 55% in size
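Chicken DT40 Tdp1-/- cells stably complemented with human TDP1 were seeded at 400 cells/well in medium containing 20 nM camptothecin, exposed to pin-transferred compounds, and grown at 37 °C for at least 48 hr. Viability was read as ATP luminescence.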
DT40 TDP1 no CPT = qHTS for Inhibitors of human tyrosyl-DNA phosphodiesterase 1 (TDP1): qHTS in cells in absence of CPT; DT40 Tdp1-/- hTDP1 cells, no CPT, ATP luminescence, 48 h; Potency, µM (highest dose often 46.2 µM), without a hit: top-dose activity change, negative = growth inhibition, most hits filed as inhibitors; hit rate 15% among 420,000; AID 686978, 2013; note: potency is the fitted concentration of half-maximal effect; nearly all actives have a fitted effect of over 55% in size
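Camptothecin absent (DMSO only). Human TDP1-complemented DT40 knockout cells, 400 cells/well, 37 °C for minimum 48 hr; ATP measured via CellTiter-Glo, 30 min dark incubation, luminescence.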
HT1080NT lethal = kills 2HG-producing HT-1080-NT fibrosarcoma cells | HT-1080-NT fibrosarcoma viability, CellTiter-Glo ATP luminescence, 48 h | Potency, µM (highest dose often 46.1 µM), inactives show at the top dose activity, negative = less viability, hits mostly cytotoxic | hit rate 1.6% among 360,000;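 note: NT is the 2HG producing partner of a matched IDH1 knockdown line; potency is the fitted concentration of half-maximal effect; 0% = DMSO-treated cells and -100% = media-only wells without cells; nearly all actives have a fitted effect of over 55% in size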
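Viability by CellTiter-Glo luminescence after 48 h compound exposure at 37C of HT-1080-NT cells (750/well, RPMI, 5% FBS). % activity scaled between DMSO wells and medium-only wells, then curve-fitted and categorized by curve class.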
ALOX12 inh = blocks human arachidonate 12S-lipoxygenase; hit rate 1.1% among 580,000; purified 12hLO, xylenol orange hydroperoxide absorbance; P18054; Potency, µM (highest dose often 108 µM), for the others: top-dose activity change, negative = inhibition, actives largely listed as inhibitors; note: potency is the fitted concentration of half-maximal effect
Target sequence (P18054 whole entry, looked up): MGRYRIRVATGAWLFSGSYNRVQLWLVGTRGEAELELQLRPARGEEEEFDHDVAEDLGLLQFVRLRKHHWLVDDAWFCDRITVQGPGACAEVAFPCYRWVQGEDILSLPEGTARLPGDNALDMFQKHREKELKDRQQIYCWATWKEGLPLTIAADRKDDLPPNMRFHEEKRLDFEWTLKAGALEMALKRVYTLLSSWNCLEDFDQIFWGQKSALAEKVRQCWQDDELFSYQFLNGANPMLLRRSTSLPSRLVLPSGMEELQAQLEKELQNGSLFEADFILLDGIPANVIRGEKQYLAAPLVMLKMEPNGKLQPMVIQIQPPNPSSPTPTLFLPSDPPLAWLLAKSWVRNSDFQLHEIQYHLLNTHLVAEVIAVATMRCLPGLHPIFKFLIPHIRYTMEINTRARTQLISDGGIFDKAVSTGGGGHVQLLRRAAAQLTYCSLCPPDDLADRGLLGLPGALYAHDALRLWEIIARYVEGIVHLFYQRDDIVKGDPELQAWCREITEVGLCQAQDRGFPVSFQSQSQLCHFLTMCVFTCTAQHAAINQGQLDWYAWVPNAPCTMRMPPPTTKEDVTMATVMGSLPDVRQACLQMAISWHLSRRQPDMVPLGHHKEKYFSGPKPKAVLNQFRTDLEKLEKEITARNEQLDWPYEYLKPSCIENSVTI
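Purified human 12hLO (150 nM final) in 25 mM Hepes, 0.01% Triton X-100, pH 7.0 was preincubated 15 min at room temperature with compound. Then 40 uM arachidonic acid was added, 30 min. Hydroperoxide was read by Fe-XO absorbance ratio 573/405 nm.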
IL-1B inflam inh = inflammasome signaling inhibition, IL-1 beta readout | THP-1 LPS/ATP IL-1B secretion, AlphaLISA, 16 h; active compounds read low | activity change, % at 57.5 µM | hit rate 4.7% among 360,000 | AID 743279; in the data active = activity change below about -50%; inconclusive = mostly about -30% to -49%
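THP-1 cells pretreated 1 hr with compounds (up to 57.5 uM final), then stimulated with LPS (250 ng/mL final) plus ATP (1.25 mM final); secreted IL-1B measured by AlphaLISA after 16 hr, decreased signal indicating inhibition.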
HT1080 IDH1KD tx = HT-1080 IDH1 knockdown cell toxicity (counter line). HT-1080 IDH1 knockdown viability, ATP luminescence, 48 h. Potency, µM (highest dose often 46.1 µM), without a hit: at the top dose activity, negative = toxicity, usual class: cytotoxic. hit rate 2% among 360,000. AID 686971;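 note: potency is the fitted concentration of half-maximal effect; 0% = DMSO wells and -100% = cell-free medium wells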
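Knockdown cells (IDH1KD HT-1080) received compounds 2 h after plating at 750 cells/well and were kept 48 h at 37 °C in 5% FBS RPMI. A CellTiter-Glo luminescence read gave % activity for curve fitting.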
* hit, by the source's call; ? = inconclusive; . = no result given; [ ] = remark or other dose. Unless noted, calls come from the whole dose curve; as a rule, active = well fitted curve in the direction sought with a large enough effect; inconclusive = small, poorly fitted or top-dose-only effect, or another doubt; inactive = no such curve, though single readings can be large; an effect the other way counts as inactive or inconclusive. Unless noted, % is set by controls: 0 for no effect and ±100 for the full control effect.

SMILES	TDP1 cell CPT	DT40 TDP1 no CPT	HT1080NT lethal	ALOX12 inh	IL-1B inflam inh	HT1080 IDH1KD tx
COc1cccc(N2CC(=O)N(c3cccc(OC)c3)CC2=O)c1	-10.9%	20.4%	5.0%	1.0%	-4.8	-1.5%
O=C(CCOc1ccccc1)N(Cc1cccnc1)c1nc2c(Cl)cccc2s1	1.3µM*	2.06µM*	.	-17.5%	.	.
CCOC1(OCC)C(c2ccc(N)cc2)C(C#N)(C#N)C1(OCC)OCC (stereo not drawn)	-19.1%	-26.6%	7.9%	13.4%	-7.4	0.2%
COc1ccc(C(=O)C(CN2CCOCC2)c2ccccc2)cc1 (stereo not drawn)	2.91µM*	3.26µM*	7.08µM*	-24.8%[57.4 µM]	-98.6*	2µM*
OC(CNCc1ccco1)COc1ccccc1 (stereo not drawn)	1.16µM*	-41.0%	-5.5%	441.3%	7.1	-22.6%
COc1ccccc1NC(=O)c1ccc(-c2ccc(Br)cc2)o1	7.31µM*	5.8µM*	?	-12.1%	22.5	18.4µM*
CC(C)c1ccc(NC(=O)CSc2nc(=O)[nH]c3c2CCCC3)cc1	?	20.6µM*	-6.5%	-5.8%	12.1	-10.3%
CCC1=Nc2cc(C(=O)NCc3ccccc3OC)ccc2Sc2ccc(Cl)cc21	?	?	.	-21.3%	.	.
CCCCNC(=S)N(CCN(CC)CC)Cc1cc2cc3c(cc2[nH]c1=O)OCCO3	25.9µM*	?	-9.3%	0.0%	?	-9.6%
COC(=O)c1cc(=O)n(Cc2ccc(F)cc2)c(=Nc2ccccc2)s1	?	?	-24.0%	0.0%	?	-17.3%
Cc1nc(-c2cccc(S(=O)(=O)N3CCC(C(=O)NCc4ccccc4Cl)CC3)c2)no1	18.4µM*	-88.5%	.	0.1%	.	.
CCC(=O)N1c2ccc(S(=O)(=O)NC3CCCCC3)cc2CC1C (stereo not drawn)	20.6µM*	?	-5.2%	-7.4%	27.5	-6.6%
O=C(C[C@H]1NC(=O)c2ccccc2NC1=O)Nc1ccc(N2CCOCC2)cc1	.	.	.	1.9%	.	.
COc1cc2nc(N3CCN(C)CC3)nc(NC(C)C)c2cc1OC	?	17.8µM*	-22.5%	.	.	-1.8%
CCN1CCN(Cc2ccc(NC(=O)c3cc(NC(=O)C4=NN(c5ccccc5)C(=O)C4)cc(OC)c3)cc2C(F)(F)F)CC1	?	?	-2.8%	?	-3.0	-1.8%
CC1CCN(c2nnc(-c3cccs3)c3ccccc23)CC1	25.9µM*	?	-2.3%	?	?	-9.5%
CCC(C(=O)N1CCN(Cc2ccc3c(c2)OCO3)CC1)n1c(=O)[nH]c2ccccc2c1=O (stereo not drawn)	0.4%	10.3%	-1.5%	8.1%	-3.8	-1.6%
Cc1occc1-c1nc2ccncc2[nH]1	.	.	.	53.9%[176 µM]	.	.
N#C/C(=N/Nc1ccc([N+](=O)[O-])cc1)C(=N)N1CCCCC1	-17.7%	-0.9%	-3.0%	?	-20.2	-12.8%
Nc1nc(COC(=O)c2cccc(Cl)c2Cl)nc2ccccc12	.	.	.	-0.5%	.	.
COCC1CN(C(=O)NC2CCCC2)CC12CCNCC2 (stereo not drawn)	.	.	.	6.3%	.	.
O=C(NCCc1ccccc1)C1Cc2c(-c3ccc4c(c3)OCO4)ccnc2O1 (stereo not drawn)	20.6µM*	16.4µM*	?	-6.1%	-1.0	?
COCCCN1C(=O)C(O)=C(C(C)=O)C1c1cccc(F)c1 (stereo not drawn)	-6.3%	24.6%	8.5%	7.94µM*	22.4	12.8%
COc1ccccc1CCNC(=O)C(=O)NCC(c1ccco1)S(=O)(=O)c1cccs1 (stereo not drawn)	20.6µM*	?	.	1.0%	.	.
O=C(/C=C/c1ccco1)NC(=S)Nc1cccc(C(=O)O)c1	-25.4%	2.3%	-3.1%	?	7.2	0.6%
COc1ccccc1NC(=O)CSc1nnc(C2CCCCC2)n1C	2.2%	-30.6%	-3.8%	0.0%	-4.0	-1.5%

Screening data deposited in PubChem BioAssay by National Center for Advancing Translational Sciences (NCATS).
